The results in this text go back to PubChem BioAssay AID1863 (Southern Research Specialized Biocontainment Screening …, 2009).

In all, about 300,000 compounds went through this assay and about 480 (0.16%) were called active. Not all results are given here. Potency and affinity values are given separately. A number with no mark means an inactive call.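 How the source made its calls: active means inhibition over 29.93%, a cutoff 3 SD above the screen mean, later confirmed by dose response; inconclusive means inhibition over 29.93% but no dose response follow-up; inactive means inhibition at most 29.93% or unconfirmed.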

This assay in a line: inhibitors of PhoP regulon expression, primary screen, Salmonella Typhimurium, GFP reporter (AID 1863).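 Further: 0% = low Mg2+ inducing control and 100% = high Mg2+ repressing control.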 Particulars: S. Typhimurium PhoP-regulated promoter GFP reporter, 4 h; at 50 µM; hits give high values.
On to `Cc1ccc(N2C(=O)N(Cc3ccccc3C)c3ccccc3S2(=O)=O)cc1`, for which the inhibition is 3.76%.
To `O=C(N/N=C/c1ccc(O)c2ncccc12)c1cccc(Br)c1` belongs -1.53%; to `Cc1ccccc1N=Nc1ccc(O)c2ncccc12`, -2.25%; to `Cc1ccc(N=Nc2ccc(O)c3ncccc23)cc1`, 0.67%.
Regarding `Oc1ccc(F)c2cccnc12`, the inhibition was -2.12%.
As to `CN(c1ccc(C(=O)Nc2ccccc2C(=O)N2CCCC2)cc1)S(C)(=O)=O`, the inhibition is 1.89%.
As to `CCn1c(C(=O)O)c(CC(=O)Nc2ccccc2OC)c2ccccc21`, the inhibition was -3.77%.
With `CCC/C=C1/CCCOC(C(=O)NCc2ccccn2)(C(F)(F)F)C1` (centres undefined), the inhibition is 4.57%.
Take `COC(=O)c1ccccc1NC(=O)Nc1ncccc1C`: the inhibition was 8.31%.
For the molecule `C=CCn1c(-c2sc3nc(C)cc(C)c3c2N)n[nH]c1=S`, the inhibition was 1.92%.
With `CN(Cc1ccccc1)S(=O)(=O)c1ccc(Cl)c(C(=O)NCCc2ccccn2)c1`, the inhibition is -2.89%.
With `Cc1ccc(S(=O)(=O)NC(=O)NCc2ccc(F)cc2)cc1`, the inhibition is -2.51%.
On to `COc1ccc(-c2nnc(SCC(=O)NC(=O)NCc3ccccc3)o2)cc1`, for which the inhibition was 2.48%.
With `CCCc1cc(=O)oc2cc(C)cc(OCC(=O)NCCCN3CCCC3=O)c12`, the inhibition is -4.85%.
Regarding `Cn1nnnc1SCc1nc2ccccc2s1`, the inhibition is -6.44%.
As for `COc1c(C(=O)Nc2ccc(CN3CCOCC3)cc2)cc2ccccc2c1Br`, the inhibition is 2.69%.
On to `CN(C)CCn1nnnc1SCC1=C(C(=O)O)N2C(=O)[C@@H](NC(=O)Cc3csc(N)n3)[C@H]2SC1`, for which the inhibition was 2.16%.
Regarding `C=CC1=C(C(=O)O)N2C(=O)C(NC(=O)Cc3ccccc3)C2SC1` (centres undefined), the inhibition is -2.7%.
To `CC1=C(C(=O)O)N2C(=O)C(NC(=O)c3ccn(C)n3)C2SC1` (centres undefined) belongs 5.21%.
To `C[C@H]1[C@H](NC(=O)C(=NOC(C)(C)C(=O)O)c2csc(N)n2)C(=O)N1S(=O)(=O)O` belongs -6.02%.
With `COC(c1ccccc1)(c1ccccc1)C(Oc1nccc(C)n1)C(=O)O` (centres undefined), the inhibition is -3.3%.
For `COc1cccc(C(=O)Nc2cnc(NC(=O)c3ccco3)cc2C)c1`, the inhibition is 12.2%.
Take `C=CCN=C(NC#N)SCC(=O)c1cccc(OC)c1`: the inhibition was -4.71%.
As to `O=C(NCCCn1ccnc1)/C(=C\c1ccc(Br)cc1)NC(=O)c1ccccc1F`, the inhibition was -5.42%.
Turning to `COc1cc(O)c(C(CC(=O)N2CCOCC2)c2cc(OC)c(OC)c(OC)c2)c(OC)c1` (centres undefined), the inhibition was -0.44%.
To `CO[C@H]1C=CO[C@@]2(C)Oc3c(C)c(O)c4c(O)c(c(C=NN5CCN(C6CCCC6)CC5)c(O)c4c3C2=O)NC(=O)C(C)=CC=C[C@H](C)[C@H](O)[C@@H](C)[C@@H](O)[C@@H](C)[C@H](OC(C)=O)[C@@H]1C` belongs -1.76%; to `CO[C@H]1C=CO[C@@]2(C)Oc3c(C)c(O)c4c(O)c(c5c(c4c3C2=O)NC2(CCN(CC(C)C)CC2)N=5)=NC(=O)C(C)=CC=C[C@H](C)[C@H](O)[C@@H](C)[C@@H](O)[C@@H](C)[C@H](OC(C)=O)[C@@H]1C`, -10.1%; to `COc1ccccc1CNC(=O)C(=O)NCC1OCCN1C(=O)c1cccs1` (centres undefined), -7.58%.
Consider `CCOc1ncccc1C(=O)NCCCSc1ccccc1`, for which the inhibition was 4.02%.
The value for `COc1ccc(Cl)cc1/C=C(\C#N)C(N)=O` was -5.64%; that for `Cc1ccnc(SCCn2c(N3CCCCC3)nc3c2c(=O)[nH]c(=O)n3C)n1` was 2.87%.
With `CC(=O)Nc1ccc(S(=O)(=O)NCc2cc(=O)n(C)c(=O)n2C)cc1`, the inhibition is 1.8%.
`CCOc1cc(C2/C(=C(/O)c3ccc(OC(C)C)cc3)C(=O)C(=O)N2CCCOC)ccc1O` (centres undefined): the inhibition was -4.64%.
As to `CCc1cc2c3c(c1)/C(=C1/SC(N)=NC1=O)C(=O)N3C(C)(C)C=C2C`, the inhibition was 2.08%.
Consider `Cc1cc(C)cc(CN2C(=O)NC3(CCCCCC3)C2=O)c1`, for which the inhibition is -9.68%.
Regarding `Oc1ccccc1CNCc1ccccc1`, the inhibition was 4.46%.
In the case of `CC(NCc1ccccc1O)c1ccccc1` (centres undefined), the inhibition was -3.45%.
Turning to `CN(C)S(=O)(=O)c1cccc(NC(=O)c2ccc(S(=O)(=O)N3CCCC3)cc2)c1`, the inhibition is -7.11%.
For the molecule `CC(C)OCCCNc1nc2c(-c3ccccc3)nnn2c2ccccc12`, the inhibition is -3.07%.
For `COc1cc(NC(=O)Cn2cnc(S(=O)(=O)N3CCC(C)CC3)c2)cc(OC)c1OC`, the inhibition was -7.04%.
Regarding `CC[C@H]1OC(=O)[C@H](C)[C@@H](O[C@H]2C[C@@](C)(OC)[C@@H](O)[C@H](C)O2)[C@H](C)[C@@H](O[C@@H]2O[C@H](C)C[C@H](N(C)C)[C@H]2O)[C@](C)(O)C[C@@H](C)C(=NOCOCCOC)[C@H](C)[C@@H](O)[C@]1(C)O`, the inhibition is 2.91%.
For `CC[C@H]1OC(=O)[C@H](C)[C@@H](O[C@H]2C[C@@](C)(OC)[C@@H](O)[C@H](C)O2)[C@H](C)[C@@H](O[C@@H]2O[C@H](C)C[C@H](N(C)C)[C@H]2O)[C@](C)(O)C[C@@H](C)C(=O)[C@H](C)[C@@H](O)[C@]1(C)O`, the inhibition was 6.93%.
On to `CCOC(=O)N/N=C\c1cccc(OC)c1OC/C=C/c1ccccc1`, for which the inhibition is 1.25%.
As to `COc1ccccc1CN1C[C@@H]2C[C@@H](c3[nH]c4c(C)cccc4c3C)N3CCC[C@@]23C1=O`, the inhibition was -4.79%.
To `CCOc1cccc(C(=O)NNC(=O)CCC(=O)O)c1` belongs 4.57%.
To `NC(=O)c1ccccc1OCC(=O)N1CCCc2ccccc21` belongs -3.13%.
Consider `Clc1ccc2nc(C3CCN(Cc4ccccc4)CC3)[nH]c2c1`, for which the inhibition was 18.6%.
The value for `Cc1ccc(CN2CCC(c3nc4ccc(Cl)cc4[nH]3)CC2)cc1` was 22.6%; that for `COc1ccc(Oc2ncnc3sccc23)cc1` was 9.87%.
As for `Cc1cc(=O)oc2cc(OCC3CC(c4ccc(Br)cc4)=NO3)ccc12` (centres undefined), the inhibition was -2.2%.
With `Cc1ccc(Cl)cc1NC(=O)C1C2CCC(O2)C1C(=O)O` (centres undefined), the inhibition was -0.09%.
`Fc1cccc(/C=N/Nc2ccccn2)c1`: the inhibition is 10.3%.
On to `FC(F)(F)c1ccc(N/N=C/c2cccnc2)nc1`, for which the inhibition is -0.8%.
As for `CCOc1cc(C2C(C(=O)c3ccccc3)=C(C(=O)OC)Nc3nnnn32)ccc1O` (centres undefined), the inhibition is -7.95%.
`CCOc1ccc(NC(=O)Cn2c(=O)oc3cc(Cl)ccc32)cc1`: the inhibition is -5.34%.
As for `O[C@@H](c1cc(C(F)(F)F)nc2c(C(F)(F)F)cccc12)[C@H]1CCCCN1`, the inhibition is 9.26%.
The value for `FC(F)(F)c1cc(-c2ccccc2)nc(NC2CCCC2)n1` was 2.27%; that for `OC(c1cc(C(F)(F)F)nc2c(C(F)(F)F)cccc12)C1CCCCN1` (centres undefined) was -7.43%.
`CC(O)(c1ccccc1)C(c1ccccc1)C1CCCCN1` (centres undefined): the inhibition is 5.86%.
For `Cc1ccccc1CN1[C@@H]2c3ccccc3C[C@@H]2OCCS1(=O)=O`, the inhibition is 5.91%.
On to `Nn1c(SCC(=O)Nc2ccc3c(c2)OCO3)nncc1=O`, for which the inhibition is -10%.
As to `Cc1cccnc1NC(=O)c1ccc2c(c1)OCO2`, the inhibition is 5.72%.
Turning to `O=[N+]([O-])c1ccc(O)c2cccnc12`, the inhibition is 4.87%.
Turning to `O=[N+]([O-])c1cc([N+](=O)[O-])c2cccnc2c1Oc1ccccc1O`, the inhibition was 11.2%.
With `O=[N+]([O-])c1ccc(O)c2ncccc12`, the inhibition was -0.36%.
As to `O=[N+]([O-])c1ccc(Cl)c2cccnc12`, the inhibition was 2.44%.
Regarding `O=[N+]([O-])c1cccc2c(Cl)ccnc12`, the inhibition is -15%.
With `CN(Cc1cc([N+](=O)[O-])c2cccnc2c1O)C1CCCCC1`, the inhibition is 24.8%.
Consider `Nc1nonc1C(=O)NCCNC(=O)c1cccs1`, for which the inhibition was 17.7%.
Consider `O=C(O)C1CCN(C(=O)COc2ccc3c4c(c(=O)oc3c2)CCCC4)CC1`, for which the inhibition is 4.17%.
In the case of `COc1ccc(N2CCN(c3oc(-c4ccco4)nc3C#N)CC2)cc1`, the inhibition is 26.4%.
For `COc1cc(S(=O)(=O)n2ccnc2)ccc1Br`, the inhibition was -8.94%.
For `O=C(NCC1CCCO1)C(C(=O)c1ccc(F)cc1)n1ccccc1=O` (centres undefined), the inhibition is 2.45%.
With `COc1ccc(S(=O)(=O)n2oc(=O)cc2-c2ccccc2)cc1`, the inhibition is -4.7%.
To `CCN(CC)C(=S)Nc1ccc([N+](=O)[O-])cc1` belongs 3.9%.
Take `Oc1ccc(Cl)cc1CNn1cnnc1`: the inhibition is 18.7%.
The value for `Oc1ccc(Cl)cc1CNc1ccccn1` was 14.1%; that for `O=C(c1cc2c(=O)oc3ccccc3c2s1)N1CCOCC1` was 2%.
The value for `CCOC(=O)NCC(C#CCN(CC)CC)N(CC)CC` (centres undefined) was 4.11%; that for `O=C(O)CSc1cc(NS(=O)(=O)c2ccc(Cl)cc2)c2ccccc2c1O` was -5.26%; that for `O=C(O)CSc1cc(NS(=O)(=O)c2ccc(Br)cc2)c2ccccc2c1O` was 0.22%.
To `CC(C)Oc1ccc(C(=O)OC(C)C(=O)Nc2nc(-c3cccc([N+](=O)[O-])c3)cs2)cc1` (centres undefined) belongs 3.69%; to `COc1ccc(CN2C3CCC2CC(NC(=O)c2cccc(F)c2)C3)cc1` (centres undefined), 5.59%; to `Cc1ccc(C23CC4CC(CC(CN)(C4)C2)C3)cc1`, 26.1%.
With `NCC12CC3CC(C1)CC(c1ccc(Cl)cc1)(C3)C2`, the inhibition was 10.5%.
As to `CCOC(=O)N1CCN(C(=O)c2ccc(NS(C)(=O)=O)cc2)CC1`, the inhibition was 12.6%.
Consider `O=C(NCCc1ccccc1)c1ccc(-c2ccc(F)cc2)o1`, for which the inhibition is 0.73%.
Regarding `CCSc1nc(N2CCOCC2)c2ccccc2n1`, the inhibition was -4.32%.
Regarding `COc1cc(NC(=O)Cn2ccsc2=N)c(C)cc1[N+](=O)[O-]`, the inhibition was 0.16%.

What is called inhibition is the change of the read-out against control, counted positive when it falls.
